Inconclusive results are not listed. Values without a mark were called inactive. The call rests on the fitted dose curve; in most records, active means well fitted curve in the direction sought with a large enough effect; inconclusive means small, poorly fitted or top-dose-only effect, or another doubt; inactive means no such curve, though single readings can be large; an effect the other way counts as inactive or inconclusive.
Assay: qHTS assay to identify small molecule inhibitors of chordoma cells - UCH-1 (AID 1259355); further: nearly all actives have a fitted effect of over 55% in size
Conditions: UCH-1 chordoma viability, CellTiter-Glo, 48 h, combination, with auranofin plus four topoisomerase inhibitors; series mostly up to 46.1 µM; activity, negative = inhibition: at the top concentration
Outline: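 Screening used approved and investigational drugs in 15-point titration against 800 seeded cells per well. A fixed combination of auranofin with camptothecin, doxorubicin, rubitecan and topotecan followed compound addition, and growth was scored by CellTiter-Glo after 48hr.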
On the % scale 0 is the no-effect control and ±100 the full control effect.

SMILES | activity, negative = inhibition
C1CCN2C[C@@H]3C[C@@H](CN4CCCC[C@@H]34)[C@H]2C1 | 3.94% [at 20.6 µM]
C[C@@H](c1ncncc1F)C(O)(Cn1cncn1)c1ccc(F)cc1F (stereo not given in full) | -3.42%
CC(=O)N[C@@H](CC(C)C)C(=O)O | -4.62%
O=c1[nH]cnc2nc[nH]c12 | -22.3%
CCOC(=O)OC(C)OC(=O)[C@@H]1N2C(=O)[C@@H](NC(=O)[C@H](N)c3ccccc3)[C@H]2SC1(C)C (stereo not given in full) | -18.6% [at 20.6 µM]
C=CCNC(N)=S | -6.13%
CCCCCOC(=O)Nc1nc(=O)n([C@@H]2O[C@H](C)[C@@H](O)[C@H]2O)cc1F | -10.7%
COc1cc(O)cc(O)c1 | -10.7%
Cc1cc(-n2nc3ccc(Cl)cc3n2)c(O)c(C(C)(C)C)c1 | -9.27%
NC(=O)CC[C@@H](N)C(=O)O | -7.94%
CCc1cccc(CC)c1NC(=O)CN(CC(=O)O)CC(=O)O | 2.39% [at 20.6 µM]
Cc1ccsc1/C=C/C1=NCCCN1C | -6.91% [at 20.6 µM]
COc1ccc(NS(=O)(=O)c2ccc(N)cc2)nn1 | -8.54% [at 20.6 µM]
CCc1nnc(NS(=O)(=O)c2ccc(N)cc2)s1 | -15.2%
O=C1c2ccccc2S(=O)(=O)N1CCCCN1CCN(c2ncccn2)CC1 | -28.9%
CCCC(O)C(CC)CO (stereo not given) | -10%
CCN(CC)S(=O)(=O)c1ccc(C(=O)O)cc1 | -5.97%
Cc1c(I)c(=O)n(-c2ccccc2)n1C | -7.98%
CCN(CC)CC1CCCCN1CC(=O)N1c2ccccc2C(=O)Nc2cccnc21 (stereo not given) | -6.18%

SMILES | activity, negative = inhibition
CCCCCC(C)N (stereo not given) | -7.89%
NNC(=O)CP(=O)(c1ccccc1)c1ccccc1 | -9.7%
CCCCCCCCCCOc1cc2c(=O)c(C(=O)OCC)c[nH]c2cc1OCC | -11.6%
CN/C(=C\[N+](=O)[O-])NCCSCc1csc(CN(C)C)n1 | -10.2% [at 20.6 µM]
Nc1ccc(S(=O)(=O)c2ccc(N)cc2)cc1 | -8.46%
O=C(CCBr)N1CCN(C(=O)CCBr)CC1 | -22.7%
O=C(O)c1ccccc1C(=O)Nc1ccc(S(=O)(=O)Nc2nccs2)cc1 | -2%
O=C(O)COC(=O)Cc1ccccc1Nc1c(Cl)cccc1Cl | -11.8% [at 20.6 µM]
CNCc1ccccc1 | -2.32%
COC(=O)c1ccc(O)cc1 | 12%
CC(=O)Oc1cccc(C)c1 | -11.3%
CCOc1ccc(C(=O)OCCN(CC)CC)cc1 | -23.5%
O=C(O)[C@@H]1[C@H]2C[C@H]3c4[nH]c5ccccc5c4CCN3C[C@@H]2CC[C@@H]1O | -11.2% [at 20.6 µM]
CCOc1ccccc1O[C@H](c1ccccc1)[C@H]1CNCCO1 | -18%
NS(=O)(=O)c1cc(-c2nn[nH]n2)c(NCc2cccs2)cc1Cl | 0.0516%
CC(=O)Oc1cccc(O)c1 | -0.347%
O=C(O)C(S)C(S)C(=O)O (stereo not given) | -13.5%
NS(=O)(=O)c1cc(C2(O)NC(=O)c3ccccc32)ccc1Cl (stereo not given) | 4.97% [at 20.6 µM]
O=c1[nH]c(=O)n([C@H]2C[C@H](O)[C@@H](CO)O2)cc1I | -27.7% [at 20.6 µM]

Assay: qHTS assay to identify small molecule inhibitors of chordoma cells - UCH-2 (AID 1259356)
Conditions: UCH-2 chordoma viability, CellTiter-Glo ATP luminescence, 48 h; series mostly up to 46.1 µM; activity change, negative = inhibition: at the top concentration

SMILES | activity change, negative = inhibition
C1CCN2C[C@@H]3C[C@@H](CN4CCCC[C@@H]34)[C@H]2C1 | 8.88% [at 20.6 µM]
C[C@@H](c1ncncc1F)C(O)(Cn1cncn1)c1ccc(F)cc1F (stereo not given in full) | -1.57%
CC(=O)N[C@@H](CC(C)C)C(=O)O | 7.65%
O=c1[nH]cnc2nc[nH]c12 | 7.15%
CCOC(=O)OC(C)OC(=O)[C@@H]1N2C(=O)[C@@H](NC(=O)[C@H](N)c3ccccc3)[C@H]2SC1(C)C (stereo not given in full) | -6.7% [at 20.6 µM]
C=CCNC(N)=S | -2.92%
CCCCCOC(=O)Nc1nc(=O)n([C@@H]2O[C@H](C)[C@@H](O)[C@H]2O)cc1F | 7.45%
COc1cc(O)cc(O)c1 | 1.47%
Cc1cc(-n2nc3ccc(Cl)cc3n2)c(O)c(C(C)(C)C)c1 | 6.05%
NC(=O)CC[C@@H](N)C(=O)O | 8.2%
CCc1cccc(CC)c1NC(=O)CN(CC(=O)O)CC(=O)O | 16.7% [at 20.6 µM]
Cc1ccsc1/C=C/C1=NCCCN1C | 3.07% [at 20.6 µM]
COc1ccc(NS(=O)(=O)c2ccc(N)cc2)nn1 | 6.86% [at 20.6 µM]
CCc1nnc(NS(=O)(=O)c2ccc(N)cc2)s1 | 6.9%
O=C1c2ccccc2S(=O)(=O)N1CCCCN1CCN(c2ncccn2)CC1 | -0.0431%
CCCC(O)C(CC)CO (stereo not given) | 3.09%
CCN(CC)S(=O)(=O)c1ccc(C(=O)O)cc1 | -8.99%
Cc1c(I)c(=O)n(-c2ccccc2)n1C | 2.89%
CCN(CC)CC1CCCCN1CC(=O)N1c2ccccc2C(=O)Nc2cccnc21 (stereo not given) | -2.5%

SMILES | activity change, negative = inhibition
CCCCCC(C)N (stereo not given) | 3.07%
NNC(=O)CP(=O)(c1ccccc1)c1ccccc1 | -16.2%
CCCCCCCCCCOc1cc2c(=O)c(C(=O)OCC)c[nH]c2cc1OCC | 1.1%
CN/C(=C\[N+](=O)[O-])NCCSCc1csc(CN(C)C)n1 | 9.34% [at 20.6 µM]
Nc1ccc(S(=O)(=O)c2ccc(N)cc2)cc1 | -2.15%
O=C(CCBr)N1CCN(C(=O)CCBr)CC1 | 19.2%
O=C(O)c1ccccc1C(=O)Nc1ccc(S(=O)(=O)Nc2nccs2)cc1 | 10.8%
O=C(O)COC(=O)Cc1ccccc1Nc1c(Cl)cccc1Cl | 6.83% [at 20.6 µM]
CNCc1ccccc1 | -8.24%
COC(=O)c1ccc(O)cc1 | 3.19%
CC(=O)Oc1cccc(C)c1 | 11.8%
O=C(O)[C@@H]1[C@H]2C[C@H]3c4[nH]c5ccccc5c4CCN3C[C@@H]2CC[C@@H]1O | -2.58% [at 20.6 µM]
CCOc1ccccc1O[C@H](c1ccccc1)[C@H]1CNCCO1 | 2.13%
NS(=O)(=O)c1cc(-c2nn[nH]n2)c(NCc2cccs2)cc1Cl | -6.73%
CC(=O)Oc1cccc(O)c1 | 20.9%
O=C(O)C(S)C(S)C(=O)O (stereo not given) | 7.64%
NS(=O)(=O)c1cc(C2(O)NC(=O)c3ccccc32)ccc1Cl (stereo not given) | 2.76% [at 20.6 µM]
O=c1[nH]c(=O)n([C@H]2C[C@H](O)[C@@H](CO)O2)cc1I | 7.3% [at 20.6 µM]

— PubChem BioAssay (NCATS)
